Laboratory results as given in PubChem BioAssay.
A number with no mark means an inactive call. No rule for the calls is given here.

The compounds below were run against Pantothenate synthetase (Mycobacterium tuberculosis (strain ATCC 25618 / H37Rv)) (UniProt P9WIL5) (assay: Coupled enzyme confirmation of inhibitors against recombinant Mtb PanC (AID 375;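 also: 0% = full reaction with vehicle and 100% = no enzyme background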)). Settings: coupled enzyme assay; at 10 µM, active compounds read high.
Chain of Pantothenate synthetase (Mycobacterium tuberculosis (strain ATCC 25618 / H37Rv)) (P9WIL5 whole entry, looked up): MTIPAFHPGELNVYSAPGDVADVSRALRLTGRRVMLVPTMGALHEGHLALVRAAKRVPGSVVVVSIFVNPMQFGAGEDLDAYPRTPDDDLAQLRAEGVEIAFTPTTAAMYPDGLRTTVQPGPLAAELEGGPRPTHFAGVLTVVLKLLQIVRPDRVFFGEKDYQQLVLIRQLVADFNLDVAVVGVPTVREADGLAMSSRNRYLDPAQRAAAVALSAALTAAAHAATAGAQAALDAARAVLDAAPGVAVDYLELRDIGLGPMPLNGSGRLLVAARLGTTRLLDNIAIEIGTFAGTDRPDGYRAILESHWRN

Structure (SMILES)	inhibition [%]
O=C(NCCCN1CCN(Cc2ccccc2)CC1)C1CCN(c2nnc(-n3cccc3)s2)CC1	0
Cc1cccc(C)c1OCC(=O)Nc1cccc(NC(=O)c2ccco2)c1	12
C=C(C)COc1ccc(-c2nc(N)ncc2Oc2ccccc2OCC)c(O)c1	1
CCc1nnc(NC(=O)CSc2nnc3scc(-c4ccc(C)cc4)n23)s1	0
Cc1cc(C)nc(SCc2nnc(SCC(=O)Nc3ncc(C)s3)n2Cc2ccco2)n1	0
Cc1ccc(S(=O)(=O)N(CC(=O)NCc2ccco2)Cc2ccccc2F)cc1	0
O=C(CSc1ncnc2c1cnn2Cc1ccccc1)Nc1ccc2c(c1)OCCO2	5
O=C(NCCN1CCOCC1)c1ccc(CS(=O)(=O)Cc2ccccc2F)o1	2
Cc1cnc(C(=O)NCCc2ccc(S(=O)(=O)NC(=O)NC3CCCCC3)cc2)cn1	5
Cc1ccccc1OCCCN1C(=O)C(=O)c2cccc(C)c21	0
CC(C)C1N=C2c3ccccc3N=C(SCC(=O)NCCc3ccc(S(N)(=O)=O)cc3)N2C1=O (stereo not given)	0
Cn1c(/C=N/n2cnnc2)nc2ccccc21	2
O=C(O)[C@@H]1CCCN1c1ncnc2sc3c(c12)CCC3	6
Cc1ccc(C)n1NC(=O)c1ccco1	0
OCCn1c(CSc2nnc(-c3ccco3)n2-c2ccccc2)nc2ccc(Cl)cc21	2
O=C(NC1CCCC1)C(c1cccs1)N(Cc1ccco1)C(=O)Cn1nnc(-c2cccs2)n1 (stereo not given)	0
CCn1cc(SCC(=O)Nc2cc(C)on2)c2ccccc21	0
CCN1CCN(c2c(Cl)cccc2NC(=O)c2ccc3c(c2)OCCO3)CC1	0
COCCNS(=O)(=O)c1cc(F)ccc1OC	0
COc1cccc(-c2nnc3sc(-c4ccc(C)cc4)nn23)c1	0

Structure (SMILES)	inhibition [%]
COc1ccc(-c2nnc(SCC(=O)c3cc(C)n(Cc4cccs4)c3C)o2)cc1	0
CN(Cc1ccccc1)C(=O)c1ccc2c(c1)OCO2	0
CN(C)CCCn1c(N)c(C#N)c2nc(C#N)c(C#N)nc21	0
Cc1c(C(=O)OC2CCCCC2)[nH]c2c1C(=O)CC(C)(C)C2	0
CC1(C)O[C@@H]2C[C@H]3[C@@H]4C[C@H](F)C5=CC(=O)C=C[C@]5(C)[C@@]4(F)[C@@H](O)C[C@]3(C)[C@]2(C(=O)CO)O1	1
O=C(O)CCNc1nc(-c2ccccc2)nc2ccccc12	3
Cc1cc(NC(=O)CSc2nc3ccsc3c(=O)n2NC(=O)c2ccccc2)no1	1
O=C(O)c1cccc(COCC(F)(F)C(F)F)c1	0
COCCOC(=O)C1=C(C)N=c2s/c(=C\c3cccs3)c(=O)n2C1c1cccs1 (stereo not given)	1
c1ccc2c(c1)Cc1cc(CN3CCOCC3)ccc1-2	3
Cc1cc(C)c(NC(=O)C2CCCN2CCO)c(C)c1 (stereo not given)	0
Cc1cc(NC(=O)c2cc3ccccc3o2)cc(C)c1OCC(=O)N1CCOCC1	0
O=C1NC(Cc2c[nH]c3ccccc23)C(=O)N1CCOc1ccccc1 (stereo not given)	2
CCOC(=O)c1sc(C)c2c(=O)n(CC)nnc12	0
Cn1cnc2c1c(=O)[nH]c(=O)n2C	0
O=C(Cc1ccccc1)Nc1nnc(-c2cccs2)s1	0
CCOC(=O)C1=C(O)CCn2c1nc1ccccc12	2
O=C1CN(Cc2ccccc2)C(=NCc2ccco2)S1	0
CCCCCc1c(C)nc(N2CCc3ccccc32)[nH]c1=O	0
Cc1cc(NC(=O)CSc2nccn2-c2ccc(Cl)cc2)no1	0
